Measured values as given in PubChem BioAssay AID651900 (Broad Institute, 2012).
The list shows a part of the results. Calls of active or inactive are those of the source. No rule for the calls is given here.

Test: cytotoxicity in NIH3T3 fibroblasts, dose response, cytotoxicity control, cell-based, plate reader, cherry-pick, two tests (AID 651900)
Settings: activity: test 2 concentration series, at 26 µM

Compound: O=C(c1ccncc1)N1CC[C@@H]2[C@H]1c1cc(Br)ccc1N[C@@H]2CO
- outcome: inactive

Compound: CC1(C)CC(=O)C=C(c2ccc3ncccc3c2)C1
- activity: -5.48%
- outcome: inactive

Compound: O=C(CSc1n[nH]c(-c2cccnc2)n1)Nc1ccnc2ccccc12
- activity: -10.2%
- outcome: inactive

Compound: CC(=O)O[C@]1(C(C)=O)CC[C@H]2[C@@H]3C=C(C)C4=CC(=O)CC[C@]4(C)[C@H]3CC[C@@]21C
- activity: -6.83%
- outcome: inactive

Compound: CCCOc1ccc2c3c(c(=O)oc2c1OCCC)CCC3
- activity: -3.77%
- outcome: inactive

Compound: COc1cc(-c2n[nH]c(=S)n2Cc2ccccc2)cc(OC)c1OC
- activity: 8.41%
- outcome: inactive

Compound: C=C(C)CSc1nc(N)c2c3c(sc2n1)CCC3
- activity: 4.68%
- outcome: inactive

Compound: CC(=O)CSc1nnc(CSc2ncccn2)n1C1CCCCC1
- activity: 1.8%
- outcome: inactive

Compound: C=CCn1c(SCc2c(C(=O)OC)sc(N)c2C(=O)OC)nnc1-c1ccc(Cl)cc1
- activity: -11.5%
- outcome: inactive

Compound: COCCNC(=O)C[C@H]1CC[C@@H]2[C@H](COc3ccc(NC(=O)Nc4cccc(F)c4)cc3C(=O)N2C)O1
- outcome: inactive

Compound: Cc1nc(=O)c(-c2ccccc2)c(C)n1-c1ccc(Br)cc1
- activity: -4.55%
- outcome: inactive

Compound: CS(=O)(=O)N1[C@H](C(=O)NCc2ccncc2)[C@@H](CO)[C@@H]2Cn3c(ccc(C4=CCCCC4)c3=O)[C@@H]21
- outcome: inactive

Compound: Cc1ccc(Cc2c(C)nc3nc(SCC(=O)NCCN4CCOCC4)nn3c2C)cc1
- activity: -6.78%
- outcome: inactive

Compound: CN1c2ccc(-c3ccccc3)cc2[C@H]2[C@H](CCN2C(=O)Cc2ccccn2)[C@H]1CO
- outcome: inactive

Compound: Cn1c(=O)c2c(nc(OCc3cccnc3)n2Cc2ccccc2)n(C)c1=O
- activity: -10.3%
- outcome: inactive

Compound: Cc1c(OC(C)C(=O)NCC2CCC(C(=O)O)CC2)ccc2c1oc(=O)c1ccccc12 (configuration not stated)
- activity: 1.67%
- outcome: inactive

Compound: Cc1nc2nc(SCC(=O)NCc3ccco3)nn2c(C)c1Cc1ccccc1
- activity: -7.64%
- outcome: inactive

Compound: O=c1[nH]c(N2CCN(Cc3ccc4c(c3)OCO4)CC2)nc2c1CCCC2
- activity: 6.08%
- outcome: inactive

Compound: CC(=O)c1ccc(N2CCN(C(=O)c3ccc4nc[nH]c4c3)CC2)cc1
- activity: -0.738%
- outcome: inactive

Compound: Cc1c2cnn(CC(=O)NCc3ccccn3)c(=O)c2c(C)n1Cc1ccc(Cl)cc1
- activity: 7.63%
- outcome: inactive

Compound: CCC(CO)Oc1cc(NC(=O)c2cccc(F)c2)c2ncn(C(C)C)c2c1 (configuration not stated)
- outcome: inactive
